Test results as given in PubChem BioAssay AID1159580 (chemical genetic matrix, 2015).
Out of some 5,500 compounds screened, about 2,000 (36%) were called active. Another 18% or so got no clear call; they are omitted. Cut-off read from the data, not from the text of the source: active = normalized growth mostly below about 0.91 (no sharp cut-off); inconclusive = no clear call, values can overlap the other calls; inactive = mostly above about 0.92. This is one part of the list.

Assay: chemical genetic growth profiling, strain panel (AID 1159580);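 note: tested at 20 µM; growth read once vehicle control cultures reached saturation at 30 °C; 1 = growth at the plate median or of vehicle wells; lower values mean less growth of the strain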
Details: growth OD
[1] = S. cerevisiae deletion strains, locus YAR019C, strain CDC15, active compounds read low
[2] = S. cerevisiae deletion strains, locus YBL105C, strain PKC1, active compounds read low
[3] = S. cerevisiae deletion strains, locus YBR135W, strain CKS1, active compounds read low
[4] = S. cerevisiae deletion strains, locus YBR136W, strain MEC1, active compounds read low
[5] = S. cerevisiae deletion strains, locus YBR160W, strain CDC28, active compounds read low
[6] = S. cerevisiae deletion strains, locus YDL017W, strain CDC7, active compounds read low
[7] = S. cerevisiae deletion strains, locus YDL028C, strain MPS1, active compounds read low
[8] = S. cerevisiae deletion strains, locus YDL101C, strain DUN1, active compounds read low
[9] = S. cerevisiae deletion strains, locus YDL108W, strain KIN28, active compounds read low
[10] = S. cerevisiae deletion strains, locus YDL132W, strain cdc53, active compounds read low
[11] = S. cerevisiae deletion strains, locus YDL214C, strain PRR2, active compounds read low
[12] = S. cerevisiae deletion strains, locus YDR052C, strain DBF4, active compounds read low
[13] = S. cerevisiae deletion strains, locus YDR054C, strain cdc34, active compounds read low
[14] = S. cerevisiae deletion strains, locus YDR226W, strain ADK1, active compounds read low
[15] = S. cerevisiae deletion strains, locus YDR477W, strain SNF1, active compounds read low
[16] = S. cerevisiae deletion strains, locus YER123W, strain YCK3, active compounds read low
[17] = S. cerevisiae deletion strains, locus YER133W, strain GLC7, active compounds read low
[18] = S. cerevisiae deletion strains, locus YFL009W, strain cdc4, active compounds read low
[19] = S. cerevisiae deletion strains, locus YFL029C, strain CAK1, active compounds read low
[20] = S. cerevisiae deletion strains, locus YFR003C, strain YPI1, active compounds read low
[21] = S. cerevisiae deletion strains, locus YFR019W, strain FAB1, active compounds read low
[22] = S. cerevisiae deletion strains, locus YFR028C, strain CDC14, active compounds read low
[23] = S. cerevisiae deletion strains, locus YGR040W, strain KSS1, active compounds read low
[24] = S. cerevisiae deletion strains, locus YGR052W, strain FMP48, active compounds read low
[25] = S. cerevisiae deletion strains, locus YGR092W, strain DBF2, active compounds read low
[26] = S. cerevisiae deletion strains, locus YHR030C, strain SLT2, active compounds read low
[27] = S. cerevisiae deletion strains, locus YHR079C, strain IRE1, active compounds read low
[28] = S. cerevisiae deletion strains, locus YHR082C, strain KSP1, active compounds read low
[29] = S. cerevisiae deletion strains, locus YHR205W, strain SCH9, active compounds read low
[30] = S. cerevisiae deletion strains, locus YIL147C, strain SLN1, active compounds read low
[31] = S. cerevisiae deletion strains, locus YJL095W, strain BCK1, active compounds read low
[32] = S. cerevisiae deletion strains, locus YJL128C, strain PBS2, active compounds read low
[33] = S. cerevisiae deletion strains, locus YJL157C, strain FAR1, active compounds read low
[34] = S. cerevisiae deletion strains, locus YJR016C, strain ILV3, active compounds read low
[35] = S. cerevisiae deletion strains, locus YJR066W, strain TOR1 (second series), active compounds read low
[36] = S. cerevisiae deletion strains, locus YJR066W, strain TOR1, active compounds read low
[37] = S. cerevisiae deletion strains, locus YKL048C, strain ELM1, active compounds read low
[38] = S. cerevisiae deletion strains, locus YKL067W, strain YNK1, active compounds read low
[39] = S. cerevisiae deletion strains, locus YKL101W, strain HSL1, active compounds read low
[40] = S. cerevisiae deletion strains, locus YKL193C, strain SDS22, active compounds read low
[41] = S. cerevisiae deletion strains, locus YKL203C, strain TOR2, active compounds read low
[42] = S. cerevisiae deletion strains, locus YLR113W, strain HOG1, active compounds read low
[43] = S. cerevisiae deletion strains, locus YLR133W, strain CKI1, active compounds read low
[44] = S. cerevisiae deletion strains, locus YLR403W, strain SFP1, active compounds read low
[45] = S. cerevisiae deletion strains, locus YML070W, strain DAK1, active compounds read low
[46] = S. cerevisiae deletion strains, locus YMR001C, strain CDC5, active compounds read low
[47] = S. cerevisiae deletion strains, locus YMR205C, strain PFK2 (second series), active compounds read low
[48] = S. cerevisiae deletion strains, locus YMR277W, strain FCP1, active compounds read low
[49] = S. cerevisiae deletion strains, locus YNL006W, strain LST8, active compounds read low
[50] = S. cerevisiae deletion strains, locus YNL020C, strain ARK1, active compounds read low
[51] = S. cerevisiae deletion strains, locus YNL161W, strain CBK1, active compounds read low
[52] = S. cerevisiae deletion strains, locus YNL183C, strain NPR1, active compounds read low
[53] = S. cerevisiae deletion strains, locus YNL207W, strain RIO2, active compounds read low
[54] = S. cerevisiae deletion strains, locus YNL222W, strain SSU72, active compounds read low
[55] = S. cerevisiae deletion strains, locus YNL307C, strain MCK1 (second series), active compounds read low
[56] = S. cerevisiae deletion strains, locus YOL078W, strain AVO1, active compounds read low
[57] = S. cerevisiae deletion strains, locus YOL136C, strain PFK27, active compounds read low
[58] = S. cerevisiae deletion strains, locus YOR061W, strain CKA2, active compounds read low
[59] = S. cerevisiae deletion strains, locus YOR119C, strain RIO1, active compounds read low
[60] = S. cerevisiae deletion strains, locus YOR231W, strain MKK1, active compounds read low
[61] = S. cerevisiae deletion strains, locus YOR329C, strain SCD5, active compounds read low
[62] = S. cerevisiae deletion strains, locus YPL031C, strain PHO85, active compounds read low
[63] = S. cerevisiae deletion strains, locus YPL153C, strain RAD53, active compounds read low
[64] = S. cerevisiae deletion strains, locus YPL204W, strain HRR25, active compounds read low
[65] = S. cerevisiae deletion strains, locus YPL209C, strain IPL1, active compounds read low
[66] = S. cerevisiae deletion strains, locus YPL256C, strain CLN2, active compounds read low
[67] = S. cerevisiae deletion strains, locus YPR025C, strain CCL1, active compounds read low
[68] = S. cerevisiae deletion strains, locus YPR106W, strain ISR1, active compounds read low
[69] = S. cerevisiae deletion strains, locus YPR111W, strain DBF20, active compounds read low
[70] = S. cerevisiae deletion strains, strain NNK1, active compounds read low
[71] = S. cerevisiae deletion strains, strain TSCII, active compounds read low

Measured: normalized growth

Fc1cccc(F)c1NC(=S)Nc1cc(C(F)(F)F)cc(C(F)(F)F)c1
inactive: [1] 0.979 | [2] 0.979 | [3] 0.981 | [4] 0.982 | [5] 0.982 | [6] 0.992 | [7] 0.975 | [8] 0.991 | [9] 0.984 | [10] 0.979 | [11] 0.907 | [12] 0.987 | [13] 0.978 | [14] 0.986 | [15] 0.948 | [16] 0.907 | [17] 0.933 | [18] 0.976 | [19] 0.976 | [20] 0.981 | [21] 0.98 | [22] 0.977 | [23] 0.954 | [24] 0.933 | [25] 0.967 | [26] 0.981 | [27] 0.85 | [28] 1.01 | [29] 0.87 | [30] 0.981 | [31] 0.862 | [32] 0.919 | [33] 0.923 | [34] 0.979 | [35] 0.931 | [36] 1.06 | [37] 0.934 | [38] 0.931 | [39] 0.91 | [40] 0.977 | [41] 1.02 | [43] 0.948 | [44] 0.974 | [45] 0.907 | [46] 0.981 | [47] 0.95 | [48] 0.975 | [49] 0.977 | [50] 0.932 | [51] 0.98 | [52] 0.98 | [53] 0.985 | [54] 0.979 | [55] 0.918 | [56] 0.977 | [57] 0.928 | [58] 0.953 | [59] 0.997 | [60] 0.91 | [61] 0.986 | [62] 0.942 | [63] 0.939 | [64] 0.936 | [65] 0.991 | [67] 0.982 | [68] 0.981 | [69] 0.972 | [70] 0.974 | [71] 0.98
active: [42] 0.742 | [66] 0.829

COc1ccc(CCNC(=S)Nc2cccc(C(F)(F)F)c2)cc1OC
inactive: S. cerevisiae deletion strains, locus YAL013W, strain DEP1, active compounds read low 0.997 | S. cerevisiae deletion strains, locus YBR229C, strain ROT2, active compounds read low 0.995 | [8] 0.999 | S. cerevisiae deletion strains, locus YDR150W, strain NUM1, active compounds read low 0.957 | S. cerevisiae deletion strains, locus YEL061C, strain CIN8, active compounds read low 1.02 | S. cerevisiae deletion strains, locus YGR078C, strain PAC10, active compounds read low 0.971 | [26] 0.9 | S. cerevisiae deletion strains, locus YHR087W, strain rtc3, active compounds read low 1.03 | S. cerevisiae deletion strains, locus YJL187C, strain SWE1, active compounds read low 1.01 | S. cerevisiae deletion strains, locus YJR043C, strain POL32, active compounds read low 0.968 | S. cerevisiae deletion strains, locus YJR075W, strain HOC1, active compounds read low 0.981 | S. cerevisiae deletion strains, locus YLR039C, strain RIC1, active compounds read low 0.837 | S. cerevisiae deletion strains, locus YLR058C, strain SHM2 (second series), active compounds read low 1.01 | S. cerevisiae deletion strains, locus YLR085C, strain ARP6, active compounds read low 0.962 | S. cerevisiae deletion strains, locus YLR262C, strain YPT6, active compounds read low 0.831 | S. cerevisiae deletion strains, locus YML094W, strain GIM5, active compounds read low 0.968 | S. cerevisiae deletion strains, locus YMR219W, strain ESC1, active compounds read low 1 | S. cerevisiae deletion strains, locus YMR263W, strain SAP30, active compounds read low 0.981 | S. cerevisiae deletion strains, locus YNL128W, strain TEP1, active compounds read low 0.987 | S. cerevisiae deletion strains, locus YNL153C, strain GIM3, active compounds read low 0.969 | S. cerevisiae deletion strains, locus YNL298W, strain CLA4 (second series), active compounds read low 1 | S. cerevisiae deletion strains, locus YNL322C, strain KRE1, active compounds read low 0.996 | S. cerevisiae deletion strains, locus YNR030W, strain Alg12, active compounds read low 1 | S. cerevisiae deletion strains, locus YOL006C, strain TOP1, active compounds read low 0.964 | S. cerevisiae deletion strains, locus YPL055C, strain LGE1, active compounds read low 1 | S. cerevisiae deletion strains, locus YPL241C, strain CIN2, active compounds read low 0.969 | S. cerevisiae deletion strains, locus YPR135W, strain CTF4, active compounds read low 0.895 | S. cerevisiae strains, strain wild type, active compounds read low 0.982

FC(F)(F)c1cccc(NC(=S)Nc2ccccc2)c1
inactive: [1] 0.983 | [2] 0.98 | [3] 0.975 | [4] 0.979 | [5] 0.981 | [6] 0.987 | [7] 0.98 | [8] 0.989 | [9] 0.978 | [10] 0.966 | [11] 0.949 | [12] 0.996 | [13] 0.982 | [14] 0.98 | [15] 0.954 | [16] 0.96 | [17] 0.958 | [18] 0.973 | [19] 0.983 | [20] 0.982 | [21] 0.962 | [22] 0.967 | [23] 0.941 | [24] 0.974 | [25] 0.883 | [26] 1 | [27] 1.04 | [28] 1 | [29] 0.951 | [30] 0.977 | [31] 0.882 | [32] 0.959 | [33] 0.941 | [34] 0.968 | [35] 0.897 | [36] 0.989 | [37] 1 | [38] 0.961 | [39] 0.955 | [40] 0.973 | [41] 0.995 | [42] 0.962 | [43] 0.947 | [44] 0.899 | [45] 0.966 | [46] 0.98 | [47] 0.991 | [48] 0.97 | [49] 0.985 | [50] 0.974 | [51] 0.981 | [52] 1 | [53] 0.967 | [54] 0.981 | [55] 0.896 | [56] 0.967 | [57] 0.95 | [58] 0.952 | [59] 1.02 | [60] 0.95 | [61] 0.989 | [62] 0.952 | [63] 0.954 | [64] 0.934 | [65] 0.978 | [66] 1.1 | [67] 0.982 | [68] 0.987 | [69] 0.969 | [70] 0.982 | [71] 0.975
